These results are taken from PubChem BioAssay (NCI).

Assay in all cases: NCI-60 one-dose screen, 48 h (100 = growth as untreated, 0 = no growth, -100 = all killed)
Holding throughout (conditions): 10 µM

For experiment [1], the system named is NCI-H23 lung.
Experiment [2] has as its system NCI-H226 lung.
In experiment [3] the test system is NCI-H322M lung.
Experiment [4] has as its system HOP-62 NSCLC.
Experiment [5] has as its system NCI-H460 lung.
The subject of experiment [6] is HOP-92 NSCLC.
The test system of experiment [7] is NCI-H522 lung.
The test system of experiment [8] is A549/ATCC NSCLC.
Experiment [9] relates to 786-0 renal.
The subject of experiment [10] is COLO 205 colon.

This is part of a sample that, as a whole, favours compounds with a hit. Of some 83,000 tested, about 20% had one in any assay.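 Assay: single dose, 48 h. Readout: percent growth (0 = no net growth; negative = cell death). Active: <10.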 A number with no mark means an inactive call. Calls of active or inactive are those of the source.

Turning to `O=C1CC(c2cccc(-c3cccnc3)c2)=Nc2ccc(Br)cc2N1`, the growth in experiment [1] was 44.4%; in experiment [2], 27.8%; in [3] it was 67.2%; in experiment [4], 19.7%; in [5], 24.3%; in experiment [6], 23.5%. Further, the growth in experiment [7] is 22.5%; in experiment [8] it was 38.1%; in [9], 1.54% (active); in experiment [10], 61.1%.

Regarding `O=C1/C(=C/c2ccc(O)cc2O)N=C2SCCCN12`, the growth in experiment [1] is 95.2%; in experiment [2], 106%; in experiment [3] it was 97.8%; in [4] it was 85.4%; in experiment [5], 110%; in [6] it was 108%. For the same molecule, the growth in experiment [7] was 92.3%; in experiment [8], 92.1%; in experiment [9], 81.9%; in experiment [10] it was 106%.

Take `CCOC(=O)c1c(O)c2cc(-c3ccccc3)nc(OCC)c2c(=O)n1C`: the growth in [1] is 85.8%; in experiment [2], 79%; in experiment [3], 122%; in [4], 93.2%; in experiment [5], 110%; in experiment [6], 51.7%. Further, the growth in [7] is 98.9%; in experiment [8] it was 99.4%; in experiment [9], 94%; in experiment [10], 117%.

In the case of `O=C(Nc1cccc(F)c1)Nc1cccc(Cl)c1`, the growth in experiment [1] was 89.8%; in [2], 102%; in experiment [3], 94.8%; in experiment [4], 99.6%; in experiment [5] it was 56%; in experiment [6], 76.7%. The growth is 90.5% in experiment [7], 74.7% in experiment [8], 94.2% in experiment [9] and 93.6% in [10].

On to `COc1ccccc1NC1=C(N2CCCCC2)C(=O)c2ccccc2C1=O`, for which the growth in [1] is 98.7%; in experiment [2], 84.5%; in [3], 80.9%; in experiment [4], 98.8%; in experiment [5] it was 87.9%; in experiment [6], 57.9%. Besides, the growth in experiment [7] was 82.5%; in experiment [8] it was 74.4%; in experiment [9] it was 87.5%; in [10] it was 92.3%.

`COc1cc(N=C2C(=O)N(Cc3ccccc3)c3ccccc32)cc(OC)c1OC`: the growth in experiment [1] was 89.9%; in experiment [2], 88.3%; in experiment [3], 108%; in experiment [4], 101%; in experiment [5], 103%; in experiment [6], 35.6%. Further, the growth in experiment [7] was 75%; in [8], 103%; in experiment [9], 103%; in experiment [10], 114%.

For the molecule `Cc1ccc2nc(-c3ccc(OCC(=O)N=Nc4c(O)[nH]c5ccccc45)cc3)[nH]c2c1`, the growth in experiment [1] was 94.9%; in [2], 92.6%; in experiment [3], 91.3%; in [4], 104%; in experiment [5], -13.4% (active); in experiment [6] it was 81.9%. Further, the growth in experiment [7] is 79.4%; in experiment [8], 79.2%; in [9], 36.1%; in [10], 58.4%.

Take `O=C(Nc1ccc(OS(=O)(=O)Cc2ccccc2)cc1)C12CC3CC(CC(C3)C1)C2`: the growth in experiment [1] is 84.8%; in experiment [2], 90.3%; in experiment [3], 95.3%; in experiment [4], 79.3%; in experiment [5], 68.8%; in experiment [6], 59.9%. For the same molecule, the growth in experiment [7] was 81.6%; in experiment [8], 78.5%; in experiment [9], 94.1%; in [10] it was 27.4%.

Regarding `O=C(OCC1OC(n2cc(C(F)(F)F)c(=O)[nH]c2=O)CC1OC(=O)c1ccc([N+](=O)[O-])cc1)c1ccc([N+](=O)[O-])cc1` (stereo not given), the growth in experiment [1] was 90.9%; in experiment [2] it was 72.5%; in [3], 91.2%; in [4], 75.9%; in experiment [5], 31.2%; in experiment [6], 69.9%. Besides, the growth was 76.6% in experiment [7], 69.6% in [8], 18.9% in experiment [9] and 87.8% in experiment [10].
